Measured values reported in PubChem BioAssay (Tox21).
“And” between values parts separate entries of the source, which are not always exact repeats. Identical values can stand only once. Inconclusive results are not listed. The source made the active and inactive calls. Unless noted, the call rests on the fitted dose curve; in most records, active means well fitted curve in the direction sought with a large enough effect in the repeat runs; inconclusive means weak or mixed curves; inactive means no such curve, though single readings can be large; an effect the other way counts as inactive or inconclusive.

Key:
[1] = qHTS assay to identify small molecule antagonists of the estrogen related receptor (ERR) signaling pathway from Tox21 library - cell viability counter screen (AID 1224834); further: nearly all actives have a fitted effect of over 30% in size; further: potency means the concentration at half of the fitted maximal effect
Method in brief: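 CellTiter-Fluor fluorescence measured; ERR cells; 17.5 h compound incubation at 37 C; 30 min reagent step.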

[2] = molecular target: Luciferin 4-monooxygenase (Photinus pyralis) (UniProt P08659); assay: qHTS assay to identify small molecule inhibitors of firefly luciferase (AID 1224835); further: series mostly up to about 120 µM; nearly all actives have a fitted effect of over 25% in size
Chain of Luciferin 4-monooxygenase (Photinus pyralis) (P08659 whole entry, looked up): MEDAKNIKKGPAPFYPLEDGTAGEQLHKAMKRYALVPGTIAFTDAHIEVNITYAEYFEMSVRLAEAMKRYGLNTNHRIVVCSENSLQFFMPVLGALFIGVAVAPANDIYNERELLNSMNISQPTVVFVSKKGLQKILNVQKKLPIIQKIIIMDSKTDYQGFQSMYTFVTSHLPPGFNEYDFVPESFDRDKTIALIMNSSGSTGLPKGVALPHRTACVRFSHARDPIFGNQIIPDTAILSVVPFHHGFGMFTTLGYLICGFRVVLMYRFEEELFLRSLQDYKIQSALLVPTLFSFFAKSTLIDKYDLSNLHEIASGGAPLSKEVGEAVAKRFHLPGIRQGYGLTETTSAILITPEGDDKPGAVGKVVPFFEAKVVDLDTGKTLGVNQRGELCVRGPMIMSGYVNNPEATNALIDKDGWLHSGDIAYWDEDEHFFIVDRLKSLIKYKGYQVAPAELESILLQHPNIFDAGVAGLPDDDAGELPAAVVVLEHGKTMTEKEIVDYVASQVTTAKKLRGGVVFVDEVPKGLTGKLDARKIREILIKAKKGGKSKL
Method in brief: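 Biochemical qHTS: compounds run as interplate titrations against purified firefly enzyme, with D-luciferin and ATP each at its KM concentration. Light output recorded by CCD imaging.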

[3] = qHTS assay to identify small molecule agonists of the constitutive androstane receptor (CAR) signaling pathway - cell viability counter screen (AID 1224836); further: nearly all actives have a fitted effect of over 45% in size; further: potency means the concentration at half of the fitted maximal effect; on viability change, negative = cytotoxic: series mostly up to about 92 µM
Method in brief: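 Counter screen multiplexed with the CAR reporter readout: HepG2 cells co-transfected with hCAR and the CYP2B6-2.2kb construct receive a 15-concentration compound series and 0.75 uM PK11195 (final), then CellTiter-Fluor fluorescence is read after 23 h.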

[4] = qHTS assay to identify small molecule antagonists of the constitutive androstane receptor (CAR) signaling pathway - cell viability counter screen (AID 1224837); further: nearly all actives have a fitted effect of over 45% in size; further: potency means the concentration at half of the fitted maximal effect; on activity change, negative = cytotoxicity: series mostly up to about 92 µM
Method in brief: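 Using CellTiter-Fluor, viability is scored in HepG2 cells stably carrying hCAR and a 2.2kb CYP2B6 reporter after 23 hr compound exposure across 15 concentrations, with CITCO present at 50 nM.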

[5] = qHTS assay to identify small molecule antagonists of the estrogen related receptor signaling pathway with the pleiotropic PPARgamma coactivator (PGC) from Tox21 10K library - cell viability counter screen (AID 1224840; active means well fitted cell-killing curve with a large enough effect in the repeat runs, not every such curve was filed as active; further: nearly all actives have a fitted effect of over 40% in size; further: potency means the concentration at half of the fitted maximal effect)
Method in brief: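 Here the PGC/ERR cells serve as a cytotoxicity control: they are exposed to compounds for 17.5 hours at 37 C, and live-cell signal is quantified using CellTiter-Fluor fluorescence.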

[6] = qHTS assay to identify small molecule agonists of the estrogen related receptor signaling pathway with the pleiotropic PPARgamma coactivator (PGC) from Tox21 10K library (AID 1224842); further: nearly all actives have a fitted effect of over 15% in size
Method in brief: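 PGC/ERR reporter cell line, 2,000 cells per well, incubated 6 h at 37 C before 23 nL compound in DMSO was added. After 18 h at 37 C, One-Glo luminescence read following 30 min at room temperature.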

[7] = molecular target: Nuclear receptor subfamily 1 group I member 3 (Homo sapiens) (UniProt Q14994); assay: qHTS assay to identify small molecule agonists of the constitutive androstane receptor (CAR) signaling pathway (AID 1224839); further: nearly all actives have a fitted effect of over 15% in size; further: potency means the concentration at half of the fitted maximal effect; on activation: series mostly up to about 92 µM
Chain of Nuclear receptor subfamily 1 group I member 3 (Homo sapiens) (Q14994 whole entry, looked up): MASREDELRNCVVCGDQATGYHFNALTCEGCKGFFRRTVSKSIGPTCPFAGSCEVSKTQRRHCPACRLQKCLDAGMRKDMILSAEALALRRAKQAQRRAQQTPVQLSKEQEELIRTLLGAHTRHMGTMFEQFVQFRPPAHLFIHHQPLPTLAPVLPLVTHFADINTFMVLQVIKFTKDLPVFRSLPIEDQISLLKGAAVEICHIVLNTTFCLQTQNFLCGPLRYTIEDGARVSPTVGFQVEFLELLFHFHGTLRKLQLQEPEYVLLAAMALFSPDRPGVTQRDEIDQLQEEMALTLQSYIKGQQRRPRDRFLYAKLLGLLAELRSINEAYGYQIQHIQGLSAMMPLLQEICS
Method in brief: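 A 15-concentration quantitative screen uses HepG2 cells co-transfected stably with human CAR and CYP2B6-2.2kb reporter. Treatment lasts 24 h with 0.75 uM PK11195 final present; ONE-Glo luminescence is the signal.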

[8] = qHTS assay to identify small molecule antagonists of the estrogen related receptor signaling pathway with the pleiotropic PPARgamma coactivator (PGC) from Tox21 10K library (AID 1224841; call rule not given here; further: actives are mostly falling curves and most rising ones were filed inactive; nearly all actives have a fitted effect of over 50% in size; further: potency means the concentration at half of the fitted maximal effect)
Method in brief: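 Each well held 2,000 PGC/ERR cells, pre-incubated six hours (37 C, 5% CO2). Test substances in DMSO were added by pin tool and left for 18 h at 37 C before luciferase detection by One-Glo.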

[9] = molecular target: Nuclear receptor subfamily 1 group I member 3 (Homo sapiens) (UniProt Q14994); assay: qHTS assay to identify small molecule antagonists of the constitutive androstane receptor (CAR) signaling pathway (AID 1224838);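 further: HepG2 cells stably expressing hCAR with CYP2B6 luciferase reporter stimulated by CITCO; nearly all actives have a fitted effect of over 40% in size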; further: potency means the concentration at half of the fitted maximal effect
Method in brief: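 Reporter luminescence was quantified after 24 h exposure of hCAR/CYP2B6-2.2kb double-stable HepG2 cells to compounds at 15 concentrations in the presence of 50 nM CITCO final.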
On the % scale 0 is the no-effect control and ±100 the full control effect.

O=S(=O)(c1ccccc1)c1ccc(Cl)cc1
inactive: Potency [1] | Potency [2] | Potency [3] | Potency [4] | Potency [5] | Potency [6]

CC(COc1ccc(C(C)(C)C)cc1)OS(=O)OCCCl (stereo unspecified)
active: Potency [1] 0.488 µM | Potency [4] 0.274 µM | Potency [5] 0.614 µM | Potency [8] 1.23 µM
inactive: Potency [2] | Potency [7] | Potency [6]

CN1CCN(CCCN2c3ccccc3Sc3ccc(S(=O)(=O)N(C)C)cc32)CC1
inactive: Potency [2] | Potency [7]
active: Potency [1] 26.6 µM

Cc1ccccc1N1C(=O)c2cc(S(N)(=O)=O)c(Cl)cc2NC1C (stereo unspecified)
inactive: Potency [1] | Potency [2] | Potency [3] | Potency [5]

C/C=C(\C)C(=O)OCCC(C)CCC=C(C)C (stereo unspecified)
inactive: Potency [1] | Potency [2] | Potency [3] | Potency [5]

CCCCN(CCCC)CCCOC(=O)c1ccc(N)cc1
active: Potency [7] 26.6 µM
inactive: Potency [1] | Potency [2] | Potency [3] | Potency [9] | Potency [5]

CC1=CC(=O)CC(C)(C)C1(O)/C=C/C(C)=C\C(=O)O (stereo unspecified)
inactive: Potency [1] | Potency [2] | Potency [3] | Potency [9] | Potency [7] | Potency [5] | Potency [8]

CNCCCC1c2ccccc2C=Cc2ccccc21
inactive: Potency [2] | Potency [8]
active: Potency [1] 29.8 µM

OC/C(Br)=C(\Br)CO
inactive: Potency [1] | Potency [2] | Potency [3] | Potency [9] | Potency [7] | Potency [5] | Potency [8] | Potency [6]

C=CC(C)(C)CC(=O)OC
inactive: Potency [2] | Potency [7]
active: Potency [1] 1.22 µM | Potency [9] 15.4 µM

C[N+](C)(C)CCOC(N)=O
inactive: Potency [1] | Potency [2] | Potency [3] | Potency [7] | Potency [5]

Cc1ccnc2ccccc12
inactive: Potency [1] | Potency [3] | Potency [4] | Potency [7] | Potency [5]

Cc1cc(S(=O)(=O)O)ccc1N=Nc1c(O)ccc2ccccc12
active: Potency [1] 30.6 µM | Potency [3] 48.6 µM | Potency [4] 34.4 µM | Potency [5] 34.4 µM

[O]=[Bi]
inactive: viability change, negative = cytotoxic [1] 0.391% [at 8.39 µM] | viability change, negative = cytotoxic [3] 0.628% [at 8.39 µM] | activity change, negative = cytotoxicity [4] -5.97% [at 8.39 µM] | viability change, negative = cytotoxic [5] -7.88% [at 8.39 µM] | activation [6] -4.11% [at 8.39 µM]
active: Potency [8] 2.11 µM

CC(C)(C)CC(C)(C)c1ccc(OCCO)cc1
active: Potency [1] 48.3 µM | Potency [3] 48.3 µM | Potency [4] 43 µM | Potency [5] 54.2 µM | Potency [8] 19.2 µM
inactive: Potency [6]

CC(=O)N(c1onc(C)c1C)S(=O)(=O)c1ccc(N)cc1
inactive: Potency [1] | Potency [3] | Potency [4] | Potency [9] | Potency [7] | Potency [5]

CC(Cl)C(Cl)Cl (stereo unspecified)
inactive: Potency [1] | Potency [3] | Potency [4] | Potency [5]

Cc1oc(C)c(C(=O)Nc2ccccc2)c1C
inactive: Potency [1] | Potency [3] | Potency [4] | Potency [5] | Potency [6]

CC1CC(=O)NN=C1c1ccc(NCC(C)(C)NCC(O)COc2cc(Cl)ccc2C#N)cc1 (stereo unspecified)
inactive: Potency [1] | Potency [3] | Potency [4] | Potency [9] | Potency [7] | Potency [5] | Potency [8] | Potency [6]

O=C(O)c1snc(Cl)c1Cl
inactive: Potency [1] | Potency [3] | Potency [4] | Potency [7] | Potency [5]

Cc1cnc(C)c(C)n1
inactive: Potency [1] | Potency [3] | Potency [4] | Potency [9] | Potency [7] | Potency [5]

C(=C\c1ccccc1)/CN1CCN(C(c2ccccc2)c2ccccc2)CC1
inactive: Potency [1] | Potency [3] | Potency [4] | Potency [9] | Potency [7] | Potency [5]

CCCC1C(CC)=CC(CC)=CN1c1ccccc1 (stereo unspecified)
active: Potency [7] 19.3 µM | Potency [8] 34.4 µM
inactive: Potency [1] | Potency [3] | Potency [4] | Potency [5]

C=CC(=O)NCOCC(C)C
inactive: Potency [1] | Potency [3] | Potency [4] | Potency [5]

CCC(=O)OC/C=C/c1ccccc1
inactive: Potency [1] | Potency [3] | Potency [4] | Potency [9] | Potency [7] | Potency [5]

c1cnc2c(n1)CCCC2
inactive: Potency [1] | Potency [3] | Potency [4] | Potency [9] | Potency [7] | Potency [5] | Potency [8] | Potency [6]

COCc1c(C(C)C)nc(C(C)C)c(/C=C/[C@@H](O)C[C@@H](O)CC(=O)O)c1-c1ccc(F)cc1
active: Potency [9] 4.73 µM and 6.05 µM
inactive: Potency [1] | Potency [3] | Potency [4] | Potency [7] | Potency [5]

C[Si]1(C)O[Si](C)(C)O[Si](C)(C)O1
inactive: Potency [1] | Potency [3] | Potency [4] | Potency [9] | Potency [7] | Potency [5] | Potency [8]

COc1ccc(CCC(=O)c2c(O)cc(O[C@@H]3O[C@H](CO)[C@@H](O)[C@H](O)[C@H]3O[C@@H]3O[C@@H](C)[C@H](O)[C@@H](O)[C@H]3O)cc2O)cc1O
inactive: Potency [1] | Potency [3] | Potency [4] | Potency [5] | Potency [8] | Potency [6]
